# Laboratory results as given in PubChem BioAssay (NCATS).
# A number with no mark means an inactive call. Inconclusive results are not listed. Calls of active or inactive are those of the source. Unless noted, calls come from the whole dose curve; as a rule, active = well fitted curve in either direction with a large enough effect (not every such curve was filed as active); inconclusive = small, poorly fitted or top-dose-only effect, or another doubt; inactive = flat fitted curve, though single readings scatter.
# How the values were obtained:
# [1] = target: Lysosomal acid glucosylceramidase (Homo sapiens) (UniProt P04062); assay: Glucocerebrosidase-p2 (AID 348; in the data active = potency below about 10 µM; note: potency is the fitted concentration of half-maximal effect); settings: purified GBA, blue fluorogenic substrate, 40 min
# Outline: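 Compounds titrated from 0.6 nM upwards against 0.2 nM enzyme in pH 5.9 citric acid/KH2PO4, taurocholate, tween-20; blue fluorogenic substrate 80 uM, 40 min room temperature, stopped and read Ex 365/Em 440 for AC50.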
# [2] = AP1 Signaling Pathway (AID 357); settings: ME-180 AP-1-bla reporter, EGF-induced, beta-lactamase ratio, 5 h; at 7.69 µM (top of the series) unless noted;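 note: ME-180 reporter cells stimulated with EGF at its EC50 level; % is set by controls: 0 for no effect and ±100 for the full control effect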
# Outline: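 Cells are seeded overnight, exposed to compound titrations and an EC50 level of EGF for 5 hours at 37 °C, then loaded with CCF4 dye for 2.5 hours. Beta-lactamase activity under the AP-1 element is read as a blue/green ratio.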
# [3] = NFAT Signaling Pathway (AID 444); settings: Jurkat NFAT-bla M1, carbachol, beta-lactamase ratio, 5 h; at 7.69 µM (top of the series) unless noted;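 note: carbachol stimulus at about its EC50 of 1 µM final; % is set by controls: 0 for no effect and ±100 for the full control effect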
# Outline: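 Jurkat cells with NFAT-driven β-lactamase reporter and co-expressed M1 receptor, stimulated with carbachol (final 1 uM, ~EC50), compound titration, 5 h at 37 °C. CCF4 loaded 1 h at RT; 460/530 nm ratio gave %activity and AC50.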
# [4] = Stat Signaling Pathway (AID 446); settings: ME-180 SIE beta-lactamase reporter, IL-6 stimulated, 5 h; at 7.69 µM (top of the series) unless noted;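 note: ME-180 cervical cancer cells given 40 pM IL-6 alongside compound; SIE-controlled beta-lactamase reporter measured as 460/530 nm FRET emission ratio; % is set by controls: 0 for no effect and ±100 for the full control effect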
# Outline: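 Screening format detects activators and inhibitors alike: ME-180 SIE-bla cells stimulated at 40 pM IL-6 for 5 hrs with compound, then dual-emission beta-lactamase read at 405 nm excitation.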
# [5] = target: Glucocorticoid receptor (Homo sapiens) (UniProt P04150); assay: GR-GFP Redistribution (AID 450;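 active = compounds whose dose series gives a full or clear partial fitted curve of increased nuclear translocation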; note: potency is the fitted concentration of half-maximal effect); settings: U2OS GR-GFP nuclear translocation, laser cytometry, 2 h
# [6] = target: Glucocorticoid receptor (Homo sapiens) (UniProt P04150); assay: GR-EFC Redistribution (AID 451; calls by dose curve; note: potency is the fitted concentration of half-maximal effect); settings: CHO-K1 GR-EFC translocation, beta-gal luminescence, 2 h
# Outline: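 CHO-K1 cells expressing nuclear EA and GR-ED fragments of b-gal; compounds titrated up to 46 uM final, 2 h at 37 C. GR nuclear translocation read as complemented b-gal luminescence after 1 h RT detection.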
# [7] = target: Mitogen-activated protein kinase 10 (Mus musculus) (UniProt Q61831); assay: JNK3 AlphaScreen Assay (AID 530); settings: JNK3 lysate, c-Jun phosphorylation; series mostly up to 57.1 µM;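 note: kinase came from lysate of stimulated human HepG2 cells; signal reports phosphorylation of biotinylated GST-cJun 1-79 at Ser73 with 10 µM ATP; % is set by controls: 0 for no effect and ±100 for the full control effect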
# Outline: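 qHTS format: compounds tested as titrations against IL-1beta/TNF-alpha-activated HepG2 lysate JNK3 with biotin-GST-cJun substrate and 10 uM ATP at room temperature. Loss of anti-phospho-cJun AlphaScreen signal indicates inhibition.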
# [8] = target: 3',5'-cyclic-AMP phosphodiesterase 4B (Homo sapiens) (UniProt Q07343); assay: qHTS Assay for Inhibitors of PDE-IV (AID 607; active = well fitted activation curve with a large enough effect in the main read-out, with a control signal flat, not every such curve was filed as active; note: % of control where 0% means no effect); settings: HEK293 ACTOne CNG channel cells, membrane potential fluorescence; series mostly up to 22.9 µM
# Outline: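 The readout is membrane depolarisation from a cAMP-sensing CNG channel, detected with a potential dye at ex 535/em 590. Cells were HEK293-derived (endogenous PDE-IV) at 1000 cells/well, titrated up to 22.9 uM final.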
# [9] = target: Cytochrome P450 3A4 (Homo sapiens) (UniProt P08684); assay: qHTS Assay for Activators of Cytochrome P450 3A4 (AID 885; active = well fitted curve in the direction sought with a large enough effect; an effect the other way counts as inactive or inconclusive; note: nearly all actives have a fitted effect of over 65% in size); settings: recombinant CYP3A4, Luciferin-PPXE luminescence, 60 min; series mostly up to 57.1 µM
# Outline: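 Steps: enzyme/substrate mix dispensed; compound added, 10 min RT; NADPH regeneration solution added, 60 min RT; luciferin detection buffer stops reaction; 20 min later luminescence measured.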
# [10] = target: Luciferin 4-monooxygenase (Photinus pyralis) (UniProt P08659); assay: Biochemical firefly luciferase enzyme assay for NPC (AID 624030; active = well fitted curve in the direction sought with a large enough effect; an effect the other way counts as inactive or inconclusive;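 note: purified P. pyralis luciferase at 10 nM with luciferin and ATP substrate; 0% = DMSO and -100% = full luciferase inhibition by PTC124 control; nearly all actives have a fitted effect of over 70% in size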); settings: purified P. pyralis luciferase, luminescence, 5 min; series mostly up to 58.6 µM
# Outline: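 Purified P. pyralis luciferase at 10 nM in 50 mM Tris Acetate (final), luminescence read within 5 minutes of enzyme addition to compounds. Activity normalised to PTC124 versus DMSO; concentration-response curves classed by r2, magnitude and activity.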
# [11] = target: Cytochrome P450 2D6 (Homo sapiens) (UniProt P10635); assay: qHTS Assay for Inhibitors and Substrates of Cytochrome P450 2D6 (AID 891; active = well fitted curve in the direction sought with a large enough effect; an effect the other way counts as inactive or inconclusive;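 note: luciferin methyl ether substrate demethylated by CYP2D6 with NADPH regeneration; % is set by controls: 0 for no effect and ±100 for the full control effect; nearly all actives have a fitted effect of over 60% in size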); settings: recombinant CYP2D6, luciferin-ME EGE luminescence; series mostly up to 11.4 µM
# Outline: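 Human CYP2D6 (5 nM) with 30 uM Luciferin-ME EGE (at Km) in 100 mM KPO4, compound preincubated 10 min, then NADPH regeneration system for 60 min at room temperature. Luciferin read by luminescence; normalized to 1.43 uM quinidine.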
# Chain of 3',5'-cyclic-AMP phosphodiesterase 4B (Homo sapiens) (Q07343 whole entry, looked up): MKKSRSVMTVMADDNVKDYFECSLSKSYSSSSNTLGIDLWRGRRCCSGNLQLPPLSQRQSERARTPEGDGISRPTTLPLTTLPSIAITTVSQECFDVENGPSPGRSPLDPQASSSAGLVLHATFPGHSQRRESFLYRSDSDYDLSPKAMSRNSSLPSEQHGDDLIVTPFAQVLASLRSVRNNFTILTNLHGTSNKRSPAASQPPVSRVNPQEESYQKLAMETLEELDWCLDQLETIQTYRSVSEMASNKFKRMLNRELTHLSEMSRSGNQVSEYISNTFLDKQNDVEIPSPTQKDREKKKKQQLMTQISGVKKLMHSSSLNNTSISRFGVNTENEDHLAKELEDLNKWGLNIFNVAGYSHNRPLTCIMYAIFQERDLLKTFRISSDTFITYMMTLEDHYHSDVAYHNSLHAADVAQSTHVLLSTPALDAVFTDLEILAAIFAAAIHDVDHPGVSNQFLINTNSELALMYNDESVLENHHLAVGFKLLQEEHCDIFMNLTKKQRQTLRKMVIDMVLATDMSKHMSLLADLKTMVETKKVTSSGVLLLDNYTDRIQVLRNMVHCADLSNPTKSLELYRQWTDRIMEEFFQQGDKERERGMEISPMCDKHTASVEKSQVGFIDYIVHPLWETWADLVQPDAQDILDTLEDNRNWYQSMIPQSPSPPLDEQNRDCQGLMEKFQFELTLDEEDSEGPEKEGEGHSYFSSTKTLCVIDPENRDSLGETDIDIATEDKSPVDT
# Chain of Glucocorticoid receptor (Homo sapiens) (P04150 whole entry, looked up, the tested form may be a part): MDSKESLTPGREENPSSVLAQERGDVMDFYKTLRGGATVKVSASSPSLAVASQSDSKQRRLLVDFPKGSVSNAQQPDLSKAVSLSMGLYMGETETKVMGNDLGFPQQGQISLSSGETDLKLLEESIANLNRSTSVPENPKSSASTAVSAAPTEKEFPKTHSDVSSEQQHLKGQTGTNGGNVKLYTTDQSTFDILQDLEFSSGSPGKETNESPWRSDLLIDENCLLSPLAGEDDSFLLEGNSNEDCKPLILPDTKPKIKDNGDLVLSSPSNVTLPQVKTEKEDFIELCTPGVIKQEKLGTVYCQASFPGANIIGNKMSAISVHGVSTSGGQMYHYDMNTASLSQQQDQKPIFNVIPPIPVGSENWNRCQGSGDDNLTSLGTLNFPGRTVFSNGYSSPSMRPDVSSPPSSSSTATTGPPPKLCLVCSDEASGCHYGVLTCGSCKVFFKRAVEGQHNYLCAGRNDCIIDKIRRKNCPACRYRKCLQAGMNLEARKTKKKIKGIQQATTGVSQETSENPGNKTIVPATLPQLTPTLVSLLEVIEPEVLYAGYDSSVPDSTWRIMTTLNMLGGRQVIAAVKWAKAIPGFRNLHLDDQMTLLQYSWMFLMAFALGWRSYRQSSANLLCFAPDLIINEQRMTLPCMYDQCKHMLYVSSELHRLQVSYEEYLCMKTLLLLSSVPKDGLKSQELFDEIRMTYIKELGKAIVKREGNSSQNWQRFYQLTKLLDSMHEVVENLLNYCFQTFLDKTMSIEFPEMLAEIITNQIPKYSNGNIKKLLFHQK
# Chain of Lysosomal acid glucosylceramidase (Homo sapiens) (P04062 whole entry, looked up): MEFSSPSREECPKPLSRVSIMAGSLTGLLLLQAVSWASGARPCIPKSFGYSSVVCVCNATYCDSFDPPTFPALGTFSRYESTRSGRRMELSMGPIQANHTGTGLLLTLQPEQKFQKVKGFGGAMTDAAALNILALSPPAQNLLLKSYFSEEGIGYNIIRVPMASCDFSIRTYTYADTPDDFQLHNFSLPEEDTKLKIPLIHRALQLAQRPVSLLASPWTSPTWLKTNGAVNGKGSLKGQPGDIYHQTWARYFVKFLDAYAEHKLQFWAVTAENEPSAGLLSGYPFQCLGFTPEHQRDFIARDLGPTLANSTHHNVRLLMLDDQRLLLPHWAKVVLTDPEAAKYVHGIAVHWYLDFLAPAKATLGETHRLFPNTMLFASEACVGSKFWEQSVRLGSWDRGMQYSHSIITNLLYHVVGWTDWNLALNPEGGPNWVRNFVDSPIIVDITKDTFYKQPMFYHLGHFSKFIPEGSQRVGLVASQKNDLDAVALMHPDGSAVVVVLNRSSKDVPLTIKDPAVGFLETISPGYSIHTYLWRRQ
# Chain of Cytochrome P450 3A4 (Homo sapiens) (P08684 whole entry, looked up): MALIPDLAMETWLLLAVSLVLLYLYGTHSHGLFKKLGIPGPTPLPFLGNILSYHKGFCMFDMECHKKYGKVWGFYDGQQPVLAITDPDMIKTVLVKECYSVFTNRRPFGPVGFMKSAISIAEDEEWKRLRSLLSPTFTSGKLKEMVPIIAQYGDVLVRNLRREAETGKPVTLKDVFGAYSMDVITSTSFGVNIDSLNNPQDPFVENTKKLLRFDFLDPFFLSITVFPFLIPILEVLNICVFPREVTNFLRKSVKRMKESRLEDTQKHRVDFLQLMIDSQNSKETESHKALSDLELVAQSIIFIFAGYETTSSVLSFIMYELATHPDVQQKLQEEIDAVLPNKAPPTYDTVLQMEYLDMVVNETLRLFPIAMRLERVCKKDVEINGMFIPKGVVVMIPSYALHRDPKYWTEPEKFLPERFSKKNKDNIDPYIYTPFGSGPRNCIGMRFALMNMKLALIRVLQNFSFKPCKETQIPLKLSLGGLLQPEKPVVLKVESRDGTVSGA
# Chain of Cytochrome P450 2D6 (Homo sapiens) (P10635 whole entry, looked up): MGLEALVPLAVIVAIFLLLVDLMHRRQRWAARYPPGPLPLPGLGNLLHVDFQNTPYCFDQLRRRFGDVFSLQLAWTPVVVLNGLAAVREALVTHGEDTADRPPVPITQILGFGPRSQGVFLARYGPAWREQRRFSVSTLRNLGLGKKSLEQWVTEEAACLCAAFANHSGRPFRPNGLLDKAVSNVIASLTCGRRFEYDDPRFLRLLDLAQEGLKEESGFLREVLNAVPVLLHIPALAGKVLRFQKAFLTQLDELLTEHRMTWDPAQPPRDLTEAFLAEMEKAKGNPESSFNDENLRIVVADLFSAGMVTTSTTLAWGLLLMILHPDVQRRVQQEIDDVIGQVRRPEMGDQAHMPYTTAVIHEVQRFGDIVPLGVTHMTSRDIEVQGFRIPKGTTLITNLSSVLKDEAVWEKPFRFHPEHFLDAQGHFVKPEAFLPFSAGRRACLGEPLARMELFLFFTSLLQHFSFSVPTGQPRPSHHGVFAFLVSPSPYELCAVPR
# Chain of Luciferin 4-monooxygenase (Photinus pyralis) (P08659 whole entry, looked up): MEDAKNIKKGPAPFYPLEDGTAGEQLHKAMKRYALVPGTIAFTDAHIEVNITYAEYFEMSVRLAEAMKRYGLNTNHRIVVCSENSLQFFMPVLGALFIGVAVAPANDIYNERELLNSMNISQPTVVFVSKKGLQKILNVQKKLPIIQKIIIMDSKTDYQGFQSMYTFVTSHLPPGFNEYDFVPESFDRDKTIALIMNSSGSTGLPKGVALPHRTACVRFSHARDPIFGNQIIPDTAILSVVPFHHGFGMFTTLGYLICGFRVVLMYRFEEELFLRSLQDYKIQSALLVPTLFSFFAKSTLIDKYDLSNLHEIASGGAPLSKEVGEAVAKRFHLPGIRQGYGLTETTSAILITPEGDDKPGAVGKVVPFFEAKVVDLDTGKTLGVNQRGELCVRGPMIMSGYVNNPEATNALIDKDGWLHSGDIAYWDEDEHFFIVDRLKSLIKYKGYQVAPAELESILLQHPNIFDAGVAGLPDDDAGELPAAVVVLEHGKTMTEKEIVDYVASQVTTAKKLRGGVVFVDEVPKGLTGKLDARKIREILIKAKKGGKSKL
Compound,Potency [1],"activity change, negative = inhibition [2]","activity change, negative = inhibition [3]","activity, negative = inhibition [4]",Potency [5],Potency [6],"activity change, negative = inhibition [7]",outcome [8],"activity change, positive = activation [9]",outcome [10],Potency [11]
NNc1nncn1N,> 11.4 µM,17.5%,5.16%,18.4%,> 46 µM,> 9.22 µM,3.94% [at 11.4 µM],inactive,,,
CC[C@@](O)(C(=O)O)c1cc2n(c(=O)c1CO)Cc1cc3ccccc3nc1-2,> 11.4 µM,0.967%,-9.59%,-0.155%,> 46 µM,> 9.22 µM,3.55% [at 11.4 µM],inactive,-36.6% [at 11.4 µM],,
CSc1ccc2c(c1)c(CCN)c(C)n2Cc1ccccc1Cl,> 11.4 µM,16.6%,17.6%,-2.31%,> 46 µM,> 9.22 µM,-5.61% [at 11.4 µM],inactive,,,
COc1ccc(C[C@@H]2C(=O)N[C@H](C)C(=O)N(C)[C@@H]3C(=O)N(C)[C@@H](Cc4ccc(O)c(c4)Oc4ccc(cc4)[C@H]3O)C(=O)N[C@@H](C)C(=O)N[C@H](C)C(=O)N2C)cc1,> 11.4 µM,-121% (active),-133% (active),-105% (active),> 46 µM,> 9.22 µM,3.04% [at 11.4 µM],inactive,,,
c1cc(CCN2CCCCC2)ccn1,> 11.4 µM,1.53%,7.13%,6.27%,> 46 µM,> 9.22 µM,1.02% [at 11.4 µM],inactive,-36% [at 11.4 µM],,
CC(C)(C)c1cc(C#N)cc(Br)c1OP(=O)(Oc1c(Br)cc(C#N)cc1C(C)(C)C)c1ccccc1,> 11.4 µM,7.55%,-6.35%,16.6%,> 46 µM,> 9.22 µM,-1.35% [at 11.4 µM],inactive,,,
CN(C)CCCNc1c2c(nc3ccc(Cl)cc13)CCCC2,> 11.4 µM,-1.02%,-26.1%,10%,> 46 µM,> 9.22 µM,3.7% [at 11.4 µM],inactive,,,
Cc1ccc(O)cc1 (tested in a mixture with another compound),> 11.4 µM,3.77%,9.05%,-4.46%,> 46 µM,> 9.22 µM,1.19% [at 11.4 µM],inactive,,inactive,
O=S(=O)(Nc1nccs1)c1ccc([As](=O)(O)O)cc1,> 11.4 µM,4.77%,8.49%,10.3%,> 46 µM,> 9.22 µM,2.72% [at 11.4 µM],inactive,,,
O=C(O)C[C@H]1OCC=C2CN3CC[C@]45c6ccccc6N[C@@H]4[C@H]1[C@H]2C[C@H]35,> 11.4 µM,0.952%,-1.05%,-4.29%,> 46 µM,> 9.22 µM,8.39% [at 11.4 µM],inactive,,,
O=C(O)C[C@H]1OCC=C2CN3CC[C@@]45C6=CC(=O)C(=O)C([N+](=O)[O-])=C6N[C@H]4[C@H]1[C@H]2C[C@@H]35,> 11.4 µM,4.93%,2.25%,2.08%,> 46 µM,> 9.22 µM,-0.499% [at 11.4 µM],inactive,,,
CCN=C=NCCCN(C)C,> 11.4 µM,5.33%,4.76%,2.84%,> 46 µM,> 9.22 µM,-0.714% [at 11.4 µM],inactive,,,inactive
O=S(=O)(NCCO)c1cc[c]([Sb](=[O])([OH])[OH])cc1,> 11.4 µM,-1.39%,16.2%,6.67%,> 46 µM,> 9.22 µM,1.82% [at 11.4 µM],inactive,,,
CC1=NN(c2ccccc2)C(=O)[C@@H]1N=Nc1ccc([As](=O)(O)O)c(O)c1,> 11.4 µM,6.32%,12.3%,-13.3%,> 46 µM,> 9.22 µM,-2.32% [at 11.4 µM],inactive,,,inactive
CCSCC[C@H](N)C(=O)O,> 11.4 µM,4.84%,3.15%,-0.0113%,> 46 µM,> 9.22 µM,3.04% [at 11.4 µM],inactive,,,
